Hits are enriched below; roughly 3.1% of the tested compounds scored in any of these assays.
p53null 32C tox: selectivity test: cytotoxicity in p53 null cells, permissive temperature | 0.62% of 55,000 active | Potency, µM (series often up to 46.1 µM), for the others: at the highest dose activity change, negative = cytotoxicity, usual class: cytotoxic | H1299-neo p53 null cells, ATP luminescence, 24 h, 32C;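 note: 0% = DMSO only and -100% = full killing by 100 µM tamoxifen; nearly all actives have a fitted effect of over 55% in size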
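AC50 values derive from Hill modelling of qHTS concentration-response data (up to 46 uM) in H1299-neo cells. Cells were treated 24 h at 32C following overnight attachment at 37C; viability was read as cellular ATP.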
PMP22 txn prim: modulators of PMP22 gene transcription in S16 Schwann cells | S16 Pmp22-F2sN Schwann cells, FLuc/NLuc coincidence luminescence, 24 h | Potency, µM (series often up to 57.5 µM), inactives show at the highest dose activity change, negative = inhibition, most hits filed as inhibitors | 2% of 43,000 active | AID 1508649; active = clear falling dose curves in both reporters; inconclusive = both reporters move, but less clearly or upward; inactive = either reporter flat; the % is the NLuc reporter signal
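Luminescent read-out of sequential FLuc and NLuc signals from a reporter embedded in the Pmp22 3' UTR of S16 Schwann cells, taken after 24 h compound exposure at 37C; compounds reducing both signals score as inhibitors of expression.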
pS6 MEF inh: inhibitors of mTORC1 signaling in Tsc2-/- p53-/- MEF cells | Tsc2-/- p53-/- MEF, phospho-rpS6 immunofluorescence/PI, 24 h | Potency, µM (titrated, usually from 38.3 µM), for the others: at the highest dose activity change, negative = inhibition, usual class: inhibitors | 0.78% of 44,000 active | AID 493208;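 note: plate controls were DMSO for no effect and rapamycin for full effect; nearly all actives have a fitted effect of over 50% in size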
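Read-out: phospho-S6 Alexa-488 intensity over PI intensity per well, scored as % active cells using thresholds from rapamycin (7.5 nM) and DMSO controls. Tsc2-/-, p53-/- MEFs exposed to compound for 24 h; PI cell count recorded as viability.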
p53null 39C tox: p53 null cell cytotoxicity, nonpermissive temperature | Potency, µM (series often up to 46.1 µM), for the others: at the top dose activity, negative = cell killing, actives largely listed as cytotoxic | AID 904 | H1299 p53-null (neo) cells, 39C, ATPlite viability, 24 h | 0.97% of 55,000 active;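 note: 0% = DMSO only and -100% = full killing by 100 µM tamoxifen; nearly all actives have a fitted effect of over 50% in size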
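H1299 lung cancer cells, p53-null (H1299-neo) or expressing p53 A138V (H1299-p53A138V), were plated overnight at 37C, then exposed to compounds at up to 46 uM for 24 hr at 39C. Viability was read by ATP-based luminescence.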
OvCa metastasis: ovarian cancer metastasis inhibition, 3D TME model. SKOV3ip1-GFP adhesion/invasion on 3D omental model, fluorescence. Potency, µM (series often up to 45.8 µM), for the others: at the top dose activity change, negative = inhibition, usual class: inhibitors. 0.1% of 46,000 active. AID 1963576;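 note: plate controls were DMSO wells for no effect and tomatine positive control wells for full effect; nearly all actives have a fitted effect of over 65% in size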
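qHTS, 4-pt dose (0.36-46 umol/L); SKOV3ip1-GFP, 1,200 cells/well, no FBS; primary omental fibroblast/mesothelial co-culture 48 h pre-grown; 2 h RT + 16 h 37 C; PBS wash, 4% PFA; GFP count 488/509 nm.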
S16 viability: S16 Schwann cell cytotoxicity | S16 Pmp22-F2sN Schwann cells (luciferase reporters placed in the Pmp22 gene) viability, CellTiter-Glo, 24 h | Potency, µM (doses to about 57.5 µM), for the others: top-dose activity change, negative = cytotoxicity, actives largely listed as cytotoxic | 0.48% of 43,000 active | AID 1508642; note: nearly all actives have a fitted effect of over 65% in size
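Seed 500-1,000 S16 Pmp22-F2sN cells per well in phenol-red-free DMEM with 10% heat-inactivated FBS; pin-add 23 nL compound; incubate 24 h at 37C; add CellTiter-Glo, wait 15 min protected from light; read luminescence.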
Starred values were filed as active, the others as inactive; i = inactive; ? = inconclusive; · = no result given; [ ] = remark or other dose. Unless noted, calls come from the whole dose curve; as a rule, active = well fitted curve in the direction sought with a large enough effect; inconclusive = small, poorly fitted or top-dose-only effect, or another doubt; inactive = no such curve, though single readings can be large; an effect the other way counts as inactive or inconclusive. Unless noted, % is set by controls: 0 for no effect and ±100 for the full control effect; potency is the fitted concentration of half-maximal effect.

SMILES	p53null 32C tox	PMP22 txn prim	pS6 MEF inh	p53null 39C tox	OvCa metastasis	S16 viability
COc1cc(OC)c(NS(=O)(=O)c2c(C)nc3sc(C)cn3c2=O)cc1Cl	-6%	?	-8%	20µM*	5%	?
CCOc1ccccc1NC(=O)N(Cc1ccc(F)cc1)C1CCN(CC)CC1	-13%	-10%	15µM*	-17%	-9%	11%
CCN1CCN(Cc2ccc(-c3cc4c(N[C@H](C)c5ccccc5)ncnc4[nH]3)cc2)CC1	·	·	·	·	3%	·
CCN(CC)CCn1c(=N)n(CCOc2ccccc2Cl)c2ccccc21	-21%	?	5.8µM*	3.2µM*	?	28µM*
O=C(Nc1ccc(F)cc1)c1csc2c1CCCCC2	16µM*	-19%	?	?	16%	-14%
CCc1ccc2nc(N3CCN(C(=O)c4ccco4)CC3)sc2c1	-29%	?	-4%	-12%	-2%	0%
O=S(=O)(c1ccccc1)c1nc(-c2cccs2)oc1N1CCCCC1	-1%	?	-6%	-9%	i	-19%
O=C(Oc1ccccc1Cl)c1cc(-c2ccc3c(c2)OCCO3)on1	20µM*	?	0%	?	0%	-3%
CCN1CCC(N(Cc2ccc3c(c2)OCO3)C(=O)Nc2ccccc2OC)CC1	-1%	8%	-17%	-10%	1%	1%
COc1ccc(C(=O)CC2(O)C(=O)N(Cc3cccc(C(F)(F)F)c3)c3ccccc32)cc1 (configuration not stated)	15%	?	?	?	i	?
Cc1cnn(C)c1C(=O)Nc1cc(Nc2ccc3c(C=Cc4ccccn4)n[nH]c3c2)ccc1F	·	·	·	·	13%	·
CC(C)OCc1cc(CN2CCN(c3cccc(C(F)(F)F)c3)CC2)c(O)c2ncccc12	?	6.5µM*	?	0.5µM*	-5%	?
COc1cc(C)c(C=CC(C)=CC=CC(C)=CC(=O)O)c(C)c1C	·	·	·	·	-22%	·
Cc1cccc(NC(c2cccc(Cl)c2)c2ccc3cccnc3c2O)n1 (configuration not stated)	?	?	?	2.5µM*	i	?
COc1cccc(NC(=O)c2cc3c(-c4ccc(Cl)cc4)nn(C)c3s2)c1	19%	-9%	-2%	8%	6%	-18%
CNC1[C@H](O)C(O[C@@H]2C(O)C(O[C@H]3O[C@H]([C@@H](C)NC)CC[C@H]3N)[C@@H](N)C[C@H]2N)OC[C@]1(C)O (some centres not stated)	·	·	·	·	6%	·
CC(=O)Nc1ccc(NC(=O)CCc2c(C)nc3c(c(C)nn3-c3ccc(C)cc3)c2C)cc1	-1%	?	-2%	6.3µM*	-10%	3%
COCCNc1nc2c(S(=O)(=O)c3ccc(C)c(C)c3)nnn2c2ccc(Cl)cc12	-5%	10%	-3%	14%	7%	-10%
Cc1ccc(C)c(Cn2c(=O)n(Cc3ccc(C(=O)NC4CCN(Cc5ccccc5)CC4)cc3)c(=O)c3ccccc32)c1	10%	-4%	-5%	-15%	5%	19%
Cc1cccc(NC(=O)c2c(NC(=O)C(F)(F)F)sc3c2CCCCC3)c1	-8%	10µM*	-13%	?	?	?
COC[C@@H](c1ccc(C(F)(F)F)cc1)N1CCN(C2(C)CCN(C(=O)c3c(C)ncnc3C)CC2)C[C@H]1C	·	·	·	·	1%	·
CNC(=O)c1ccc(NC(=O)c2nsc3ccccc23)cc1	6.3µM*	21%	2%	5µM*	-1%	-24%
COc1ccc(CNC(=O)c2cc(-c3ccc(Br)s3)nc3ccccc23)cc1	8%	?	-7%	?	i	-4%
Nc1ncnc2c1c(-c1cccc(OCc3ccccc3)c1)cn2C1CC(CN2CCCC2)C1 (configuration not stated)	·	·	·	·	-18%	·
COc1cccc(C(=O)Nc2nc3c(s2)CCCC3)c1	13µM*	?	-8%	5µM*	i	-19%
SMILES	p53null 32C tox	PMP22 txn prim	pS6 MEF inh	p53null 39C tox	OvCa metastasis	S16 viability
CC(C)c1ccc(NC(=O)CSC2=Nc3ccccc3C3=NC(CCC(=O)NCc4ccc(F)cc4)C(=O)N23)cc1 (configuration not stated)	16%	?	?	86%	2%	28µM*
O=c1[nH]c(=O)n([C@H]2C[C@@H](O)[C@@H](CO)O2)cc1I	·	·	·	·	3%	·
Cc1ccc(S(=O)(=O)C(CNS(=O)(=O)c2ccc(F)c(C)c2)c2cccs2)cc1 (configuration not stated)	9%	?	-4%	18%	14%	25µM*
Cc1ccc(NC(=O)c2nnn(Cc3cccc(C(F)(F)F)c3)c2N)c(C)c1	-3%	6µM*	?	37%	i	?
CCCN(CCC)CCNC(=O)C1CCN(c2nc3ccc(CC)cc3s2)CC1	?	?	16µM*	?	?	?
CCOCc1cc(CN2CCN(c3ccccc3OC)CC2)c(O)c2ncccc12	1%	?	?	1.3µM*	i	3.2µM*

High-throughput results as filed in PubChem BioAssay.
